Assay results published in ChEMBL document CHEMBL1961873, “Compounds: GSK PKIS; Assays: Nanosyn kinase panel” (2012).

Each molecule was assayed against Mast/stem cell growth factor receptor Kit (Homo sapiens) (UniProt P10721). Conditions: at 0.1 µM.
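Note: values are mean inhibition of KIT, from the GSK PKIS dataset.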

Mast/stem cell growth factor receptor Kit (Homo sapiens), sequence (P10721 whole entry): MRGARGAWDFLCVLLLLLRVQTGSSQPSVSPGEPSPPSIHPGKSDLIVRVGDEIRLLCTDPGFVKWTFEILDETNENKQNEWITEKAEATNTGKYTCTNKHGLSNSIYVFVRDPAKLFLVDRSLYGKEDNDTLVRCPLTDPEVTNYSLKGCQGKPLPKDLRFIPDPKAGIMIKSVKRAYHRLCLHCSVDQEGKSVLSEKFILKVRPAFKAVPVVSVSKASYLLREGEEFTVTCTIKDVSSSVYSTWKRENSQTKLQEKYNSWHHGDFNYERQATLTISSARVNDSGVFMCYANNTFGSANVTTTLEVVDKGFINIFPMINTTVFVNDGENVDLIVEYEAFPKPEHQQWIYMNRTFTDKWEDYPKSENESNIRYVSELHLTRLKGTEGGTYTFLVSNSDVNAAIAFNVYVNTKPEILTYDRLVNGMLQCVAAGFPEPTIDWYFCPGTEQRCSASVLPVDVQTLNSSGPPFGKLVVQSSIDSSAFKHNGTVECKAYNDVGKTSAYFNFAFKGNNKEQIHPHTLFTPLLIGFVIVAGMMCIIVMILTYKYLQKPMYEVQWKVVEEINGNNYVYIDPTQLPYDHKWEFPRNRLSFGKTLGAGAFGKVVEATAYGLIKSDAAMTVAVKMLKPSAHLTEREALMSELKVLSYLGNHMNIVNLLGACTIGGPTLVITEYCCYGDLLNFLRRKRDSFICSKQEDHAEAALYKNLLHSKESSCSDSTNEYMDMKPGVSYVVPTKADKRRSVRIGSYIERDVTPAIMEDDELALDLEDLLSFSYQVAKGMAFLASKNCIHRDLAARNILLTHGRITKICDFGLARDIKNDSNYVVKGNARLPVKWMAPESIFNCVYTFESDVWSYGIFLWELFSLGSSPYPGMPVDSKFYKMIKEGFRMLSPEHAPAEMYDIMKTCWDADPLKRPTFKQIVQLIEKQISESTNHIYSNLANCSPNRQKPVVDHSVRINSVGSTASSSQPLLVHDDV

First: N#Cc1c(NC(=O)c2cccc3ccccc23)sc2c1CCCC2
Second: CC1=C(C(=O)Nc2ccc3[nH]ncc3c2)C(c2ccc3ccccc3c2)CC(=O)N1 (stereo not drawn)
The inhibition of the first is higher: 2.71% for the first, 2.51% for the second.

Compared with `CCn1c(-c2nonc2N)nc2cncc(C(=O)N3CCNCC3)c21`, `CCn1c(-c2nonc2N)nc2ccncc21` is lower in inhibition: 7.95% for the first, -0.66% for the second.

Compared with `NS(=O)(=O)c1cccc(-c2ccc3c(NC(=O)C4CC4)n[nH]c3c2)c1`, `O=C(Nc1n[nH]c2nc(-c3ccco3)c(Br)cc12)C1CC1` is higher in inhibition: -1.56% for the first, 6.02% for the second.

Compared with `Cc1nnc(-c2ccc(C)c(-c3ccc(C(=O)Nc4cccc(C#N)c4)cc3)c2)o1`, `NCc1ccc(-c2nc(-c3ccc(Cl)c(O)c3)c(-c3ccncc3)[nH]2)cc1` is lower in inhibition: 5.68% for the first, 0.79% for the second.

Going from `Cc1nn(C)c2cc(N(C)c3ccnc(Nc4cccc(S(N)(=O)=O)c4)n3)ccc12` to `NC(=O)c1cccc(Nc2nccc(Nc3cccc4[nH]ncc34)n2)c1`, the inhibition rises from 47% to 48.5%.

Going from `CS(=O)(=O)CCN(CC#N)Cc1ccc(-c2ccc3ncnc(Nc4ccc(OCc5cccc(F)c5)c(Cl)c4)c3c2)o1` to `CS(=O)(=O)CCNCc1ccc(-c2ccc3ncnc(Nc4ccc(OCc5cccc(F)c5)c(C(F)(F)F)c4)c3c2)o1`, the inhibition rises from -0.23% to 3.96%.

Compared with `COc1cc2ncn(-c3cc(OCc4ccccc4Cl)c(C(N)=O)s3)c2cc1OC`, `COc1ccc(COc2ccc(Cc3cnc(N)nc3N)cc2OC)cc1` is higher in inhibition: 0.54% for the first, 1.04% for the second.

Going from `Cc1cccc(-c2n[nH]cc2-c2ccc3ncccc3n2)n1` to `CN(C)c1cc2c(Nc3ccc4nc(Cc5ccccc5)[nH]c4c3)ncnc2cn1`, the inhibition rises from -0.25% to 4.97%.

Compared with `CCN1CCC(CC(=O)Nc2n[nH]c3nc(-c4cccs4)c(Br)cc23)CC1`, `CS(=O)(=O)CCNCc1nc(-c2ccc3ncnc(Nc4ccc(F)c(Cl)c4)c3c2)cs1` is higher in inhibition: -4.07% for the first, 3.87% for the second.

Going from `Nc1nc(-c2ccc3c(c2)C(=Cc2cc(Br)c(O)c(Br)c2)C(=O)N3)cs1` to `O=C1Nc2ccc(C(=O)c3ccco3)cc2C1=Cc1cc(Cl)c(O)c(Cl)c1`, the inhibition rises from -0.22% to 16.6%.

Compared with `COc1ccc(-c2nn3ncccc3c2-c2ccnc(Nc3ccc(Cl)c(C(F)(F)F)c3)n2)cc1`, `Fc1cccc(COc2ccc(Nc3ncnc4cc(-c5ccc[nH]5)sc34)cc2Cl)c1` is higher in inhibition: 1.4% for the first, 2.16% for the second.

Compared with `[O-][S+]1CCN(Cc2ccc(-c3ccc4ncnc(Nc5ccc(OCc6ccccc6)c(F)c5)c4c3)o2)CC1`, `CC(=O)Nc1cccc(C#Cc2cncnc2Nc2ccc(OCc3cccc(F)c3)c(Cl)c2)n1` is lower in inhibition: 2.02% for the first, -0.74% for the second.

Going from `CC(C)=Cc1cccc2c1/C(=N/Nc1ccc(S(N)(=O)=O)cc1)C(=O)N2` to `CS(=O)(=O)Nc1ccc(N/C=C2\C(=O)Nc3ccccc32)cc1`, the inhibition rises from 14.1% to 17.6%.

Compared with `Nc1ncnc2occ(-c3ccc(NC(=O)Nc4cc(C(F)(F)F)cc(C(F)(F)F)c4)cc3)c12`, `COC(=O)Nc1nc2cc(Oc3ccc(NC(=O)Nc4cccc(C(=O)O)c4)cc3)ccc2[nH]1` is lower in inhibition: 29% for the first, 2.05% for the second.

First: COc1cc(C)c(NC(=O)CN(C)C)cc1Nc1nc(Nc2cccc(F)c2C(N)=O)c2cc[nH]c2n1
Second: CCc1cccc(NC(=O)Nc2ccc(Oc3ccc4nc(NC(=O)OC)[nH]c4c3)cc2)c1
The inhibition of the first is lower: 2.98% for the first, 87.5% for the second.

Going from `COc1ccc(-c2ccncc2)cc1C(N)=O` to `CCn1c(-c2nonc2N)nc2c(N3CCCC3)nccc21`, the inhibition falls from 3.75% to -1.56%.

Molecule `CCn1c(-c2nonc2N)nc2c(C#CC(C)(C)O)nc(CN3CCCC3)cc21` has an inhibition of -3.09%.
